Measurements reported in PubChem BioAssay.
Results filed as inconclusive are left out. Activity calls are given as the source filed them. Unless noted, how the calls were made is not given here.

What was measured:
[1] = yeast TOR pathway RPL19A-GFP modulators, primary screen, cell-based, S. cerevisiae, multiplex flow cytometry (AID 1862; in the data active means percent of DMSO control GFP below about 86%;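 further: lower values mimic rapamycin by blocking the RPL19A rise seen in DMSO cells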); details: S. cerevisiae RPL19A-GFP strain, flow cytometry fluorescence, 3 h; at 10 µM; stronger effect = lower value
[2] = modulators of MEP2-GFP levels in yeast, primary screen, S. cerevisiae, multiplex flow cytometry (AID 1867;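 active means GFP response, as percent of the DMSO control, above the screen-wide mean plus 3 SD, about 139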;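 further: median GFP channel fluorescence of barcode-gated MEP2-GFP cells measured by flow cytometry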); details: S. cerevisiae MEP2-GFP strain, 3 h, at 10 µM, stronger effect = higher value
[3] = modulators of CIT2-GFP expression in yeast, primary screen, S. cerevisiae, GFP fusion, multiplex flow cytometry (AID 1870;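 active means percent response above a set limit, the screen-wide mean plus 3 SD, cut at about 130% in these data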;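 further: barcoded CIT2-GFP strain pooled with four other GFP strains with rapamycin as positive control; median GFP fluorescence per well over plate mean of DMSO wells so 100% = DMSO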); details: 3 h, at 10 µM, stronger effect = higher value
[4] = modulators of LAP4-GFP expression in yeast, primary screen, S. cerevisiae, multiplex flow cytometry (AID 1873;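 active means GFP signal, as percent of the solvent control, above the screen mean plus 3 SD, about 149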); details: 3 h, at 10 µM, stronger effect = higher value
[5] = modulators of AGP1-GFP expression in yeast TOR pathway, primary screen, cell-based, multiplex flow cytometry, S. cerevisiae (AID 1887;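 active means GFP signal above the screen-wide mean plus 3 SD, that is over about 124.5% of the solvent control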;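 further: AGP1-GFP fusion strain of S. cerevisiae within a five-strain barcoded multiplex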); details: 3 h, at 10 µM, stronger effect = higher value
[6] = inhibitors of CD8+ T cell-vesicle binding, pilot screen, LFA-1/ICAM-1 modulator project, MLPCN validation set, flow cytometry (AID 2523;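 active means response below a set limit, under 55% cells CD8-positive and vesicle-bound, and CD8 cells' 90th-percentile brightness under 279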;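 on vesicle binding response: mean PE anti-B7-1 fluorescence of CD8+ cells relative to row control; 100% = QL9-loaded vesicles with DMSO vehicle in the same plate row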); details: 2C mouse CD8+ T cells, at 7 µM, stronger effect = lower value; double positive events: measured here: CD8+/vesicle+ event percentage
[7] = molecular target: Integrin beta-1 (Homo sapiens) + Integrin alpha-4 (Homo sapiens) (UniProt P13612+P05556); assay: inhibition of HUTS-21 binding to VLA-4, pilot screen, VLA-4 allosteric modulator project, U937 cells, HUTS-21 mAb, flow cytometry, validation set (AID 2674;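 active means inhibition above 50%, about 3 SD of the validation set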;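 further: antibody binding induced by the VLA-4 ligand LDV present at three times its Kd; 0% = LDV ligand with antibody and no compound and 100% = antibody without LDV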); details: HUTS-21 LIBS mAb binding, at 6.7 µM, stronger effect = higher value
[8] = superoxide lowering in aged yeast cells, pilot screen, validation compound set (AID 2706;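 active means superoxide response below 65% of plate, a cut near 3 SD across the whole screen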;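 further: yeast exposed to compound for one week at 30 degrees C before staining; 100% = mean of all compound wells on the same plate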); details: S. cerevisiae aging, superoxide DHE fluorescence; at 10 µM; stronger effect = lower value
[9] = molecular target: Beta-adrenergic receptor kinase 1 (Homo sapiens) (UniProt P25098); assay: GRK2 binders displacing RNA aptamer, biochemical, validation, human GRK2, bead flow cytometry (AID 488806;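 active means aptamer binding inhibition above 30%, about 3 SD of noise from non-fluorescent compounds; inactive means inhibition at or below 30%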); details: bead-bound GRK2, FAM-aptamer displacement, at 10 µM, stronger effect = higher value
[10] = molecular target: Beta-2 adrenergic receptor (Homo sapiens) (UniProt P07550); assay: beta2AR agonists driving receptor internalization, pilot screen, cell-based, FAP fluorogen, flow cytometry, validation set (AID 504459;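 active means percent response above 42, roughly 3 SD of non-fluorescent test compounds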;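 further: agonist-driven loss of surface beta2AR via internalization measured by FAP dye flow cytometry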); details: Am2.2-beta2AR cells, FAP surface receptor flow cytometry; at 10 µM; stronger effect = higher value
[11] = molecular target: AP-2 complex subunit beta (Homo sapiens) (UniProt P63010); assay: inhibitors of arrestin peptide binding to AP2, pilot screen, biochemical, validation set, GST-AP2 beads, flow cytometry (AID 504541;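 active means inhibition above 54%, about 3 SD of non-fluorescent compounds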;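 further: AP2 carries R879A mutation and is captured from E. coli lysate; bead-bound FITC arrestin peptide fluorescence measuring arrestin peptide binding to AP2; 0% = DMSO wells and 100% = excess unlabeled arrestin peptide control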); details: FITC arrestin peptide, at 10 µM, stronger effect = higher value
[12] = yeast V-ATPase proton transport modulators, S. cerevisiae, pHLuorin, HTS validation (AID 504600; in the data active means response above about 15%;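 further: plate controls were DMSO for no effect and reference compound for full effect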); details: S. cerevisiae pHLuorin cytosolic pH, at 10 µM, stronger effect = higher value
[13] = test system: anti-desmoglein-3 scFv antibody binding to human DSG3; assay: inhibitors of anti-DSG3 scFv binding to DSG3, pilot screen, biochemical, validation compound set, bead-based, flow cytometry (AID 588368;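 active means binding below the plate cutoff, the plate median minus 3 SD, with a reading above zero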;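 further: signal is the median channel fluorescence of bead-bound GFP antibody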); details: Protein G beads, DSG3-Fc, scFv-GFP binding, at 10 µM, stronger effect = lower value
[14] = test system: Botulinum neurotoxin type F light chain protease (Clostridium botulinum); assay: Botulinum neurotoxin type F light chain protease inhibition, multiplex microsphere flow cytometry, validation set (AID 588459); details: multiplex microsphere protease substrate cleavage assay, at 10 µM, stronger effect = higher value
[15] = molecular target: Botulinum neurotoxin type A (Clostridium botulinum) (UniProt P0DPI0); assay: BoNT/A light chain protease inhibitors, biochemical, multiplex microsphere flow cytometry, validation set (AID 588460); details: at 10 µM, stronger effect = higher value
[16] = molecular target: Lethal factor (Bacillus anthracis) (UniProt P15917); assay: Lethal factor protease inhibitors, Bacillus anthracis, multiplex microsphere cleavage assay, validation set (AID 588461); details: flow cytometry, at 10 µM, stronger effect = higher value
[17] = inhibitors of fungal efflux pumps CDR1, CDR2, MDR1, pilot screen, validation compound set, multiplex, phenotypic (AID 588506;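 active means efflux inhibition above 0.42, the validation set average plus 4 SD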;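 further: Nile Red retained in cells so higher fluorescence means more efflux inhibition; 0 = negative control wells and 1 = enniatin B 25 µM full block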); details: S. cerevisiae pump-expressing triplex, Nile Red efflux flow cytometry; at 10 µM; stronger effect = higher value
[18] = molecular target: ATP-binding cassette sub-family B member 6 (Homo sapiens) (UniProt Q9NP58); assay: ABCB6 transporter inhibitors, pilot screen, K562-ABCB6 cells, flow cytometry, validation set (AID 588550;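 active means inhibition above the screen-wide mean plus 3 SD, about 51%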;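 further: 0% = DMSO wells and 100% = benzethonium chloride 70 µM positive control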); details: K562-ABCB6 porphyrin accumulation, 1 h, at 10 µM, stronger effect = higher value
[19] = promoters of myeloid differentiation in arrested cells, primary screen, cell-based, GFP/MAC1 double positive, flow cytometry, validation set (AID 588685;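 active means differentiation response of at least 50%, scaled between solvent and reference control, from cells with both markers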;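 further: compound exposure lasts four days before antibody staining and flow analysis; 0% = DMSO wells and 100% = 5 µM fulvestrant positive control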); details: ER-HoxA9 marrow cells, stronger effect = higher value

Lethal factor (Bacillus anthracis), sequence (P15917 whole entry, looked up): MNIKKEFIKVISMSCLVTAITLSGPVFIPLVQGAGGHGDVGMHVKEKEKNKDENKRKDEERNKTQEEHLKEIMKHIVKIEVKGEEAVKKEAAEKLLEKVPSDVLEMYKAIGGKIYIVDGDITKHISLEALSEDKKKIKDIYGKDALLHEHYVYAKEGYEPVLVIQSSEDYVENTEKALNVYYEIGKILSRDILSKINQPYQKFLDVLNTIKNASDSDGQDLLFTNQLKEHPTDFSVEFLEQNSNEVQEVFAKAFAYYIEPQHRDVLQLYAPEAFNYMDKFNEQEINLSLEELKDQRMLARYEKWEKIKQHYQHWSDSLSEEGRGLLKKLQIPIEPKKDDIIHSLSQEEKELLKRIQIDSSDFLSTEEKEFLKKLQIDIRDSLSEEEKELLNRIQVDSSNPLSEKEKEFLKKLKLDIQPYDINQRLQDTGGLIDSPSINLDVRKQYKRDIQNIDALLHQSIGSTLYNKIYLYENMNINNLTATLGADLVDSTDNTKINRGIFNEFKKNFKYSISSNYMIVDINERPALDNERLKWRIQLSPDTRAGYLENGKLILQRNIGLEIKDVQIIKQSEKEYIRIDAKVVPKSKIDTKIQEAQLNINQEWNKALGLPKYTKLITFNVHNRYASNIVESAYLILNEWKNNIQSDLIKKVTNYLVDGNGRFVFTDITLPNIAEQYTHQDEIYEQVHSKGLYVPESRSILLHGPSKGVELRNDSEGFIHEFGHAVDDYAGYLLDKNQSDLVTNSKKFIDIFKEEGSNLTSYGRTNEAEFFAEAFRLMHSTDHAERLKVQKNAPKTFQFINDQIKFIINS
ATP-binding cassette sub-family B member 6 (Homo sapiens), sequence (Q9NP58 whole entry, looked up): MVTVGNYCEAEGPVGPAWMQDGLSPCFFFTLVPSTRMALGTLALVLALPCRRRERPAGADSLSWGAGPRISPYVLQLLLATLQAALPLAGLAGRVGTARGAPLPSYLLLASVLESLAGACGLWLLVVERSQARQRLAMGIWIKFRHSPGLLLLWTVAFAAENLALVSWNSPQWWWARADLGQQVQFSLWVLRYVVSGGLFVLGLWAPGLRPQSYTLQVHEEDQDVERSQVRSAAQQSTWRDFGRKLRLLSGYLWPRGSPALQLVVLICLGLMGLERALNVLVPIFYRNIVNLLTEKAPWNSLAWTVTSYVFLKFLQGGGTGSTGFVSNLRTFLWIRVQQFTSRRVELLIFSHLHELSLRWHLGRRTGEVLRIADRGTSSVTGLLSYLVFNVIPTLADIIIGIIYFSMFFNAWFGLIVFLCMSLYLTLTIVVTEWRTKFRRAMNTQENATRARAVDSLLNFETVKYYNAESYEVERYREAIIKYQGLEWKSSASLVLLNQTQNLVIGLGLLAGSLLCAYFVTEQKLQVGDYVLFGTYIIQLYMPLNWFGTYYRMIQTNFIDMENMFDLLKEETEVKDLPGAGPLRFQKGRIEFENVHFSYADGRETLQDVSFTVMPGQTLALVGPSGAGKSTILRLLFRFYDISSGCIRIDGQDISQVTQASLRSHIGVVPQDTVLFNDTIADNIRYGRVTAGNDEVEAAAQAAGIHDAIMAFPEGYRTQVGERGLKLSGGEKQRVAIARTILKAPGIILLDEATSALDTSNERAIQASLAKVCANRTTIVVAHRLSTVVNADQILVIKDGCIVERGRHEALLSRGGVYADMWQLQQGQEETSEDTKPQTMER
Beta-2 adrenergic receptor (Homo sapiens), sequence (P07550 whole entry, looked up): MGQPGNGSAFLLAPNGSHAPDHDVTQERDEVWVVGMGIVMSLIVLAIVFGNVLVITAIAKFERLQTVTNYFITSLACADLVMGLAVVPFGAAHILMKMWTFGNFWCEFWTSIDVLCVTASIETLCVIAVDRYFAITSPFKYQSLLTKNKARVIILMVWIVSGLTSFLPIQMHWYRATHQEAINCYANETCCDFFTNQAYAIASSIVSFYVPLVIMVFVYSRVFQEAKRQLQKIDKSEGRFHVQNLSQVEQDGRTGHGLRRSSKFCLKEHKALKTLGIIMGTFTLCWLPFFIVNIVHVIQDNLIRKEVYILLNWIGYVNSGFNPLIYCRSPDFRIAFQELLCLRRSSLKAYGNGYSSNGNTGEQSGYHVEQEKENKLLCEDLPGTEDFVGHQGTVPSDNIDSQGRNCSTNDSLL
Beta-adrenergic receptor kinase 1 (Homo sapiens), sequence (P25098 whole entry, looked up): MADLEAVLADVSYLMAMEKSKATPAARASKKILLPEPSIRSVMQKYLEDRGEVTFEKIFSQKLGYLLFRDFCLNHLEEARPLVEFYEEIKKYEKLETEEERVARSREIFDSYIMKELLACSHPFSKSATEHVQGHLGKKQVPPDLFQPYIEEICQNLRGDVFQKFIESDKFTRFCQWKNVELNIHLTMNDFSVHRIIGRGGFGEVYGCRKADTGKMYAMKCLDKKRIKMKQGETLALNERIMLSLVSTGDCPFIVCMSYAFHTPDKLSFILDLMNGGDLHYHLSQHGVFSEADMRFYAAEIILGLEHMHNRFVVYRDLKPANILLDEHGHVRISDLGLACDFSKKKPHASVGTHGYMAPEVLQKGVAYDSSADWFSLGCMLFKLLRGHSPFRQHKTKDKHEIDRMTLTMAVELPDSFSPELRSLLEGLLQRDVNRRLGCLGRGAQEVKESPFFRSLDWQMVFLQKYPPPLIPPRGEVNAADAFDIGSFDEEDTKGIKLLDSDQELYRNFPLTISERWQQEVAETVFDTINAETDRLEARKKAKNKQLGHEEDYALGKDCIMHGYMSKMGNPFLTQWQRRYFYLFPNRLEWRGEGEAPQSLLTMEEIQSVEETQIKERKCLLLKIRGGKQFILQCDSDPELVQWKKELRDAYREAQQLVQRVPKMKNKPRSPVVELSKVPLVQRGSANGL
AP-2 complex subunit beta (Homo sapiens), sequence (P63010 whole entry, looked up, one chain of several): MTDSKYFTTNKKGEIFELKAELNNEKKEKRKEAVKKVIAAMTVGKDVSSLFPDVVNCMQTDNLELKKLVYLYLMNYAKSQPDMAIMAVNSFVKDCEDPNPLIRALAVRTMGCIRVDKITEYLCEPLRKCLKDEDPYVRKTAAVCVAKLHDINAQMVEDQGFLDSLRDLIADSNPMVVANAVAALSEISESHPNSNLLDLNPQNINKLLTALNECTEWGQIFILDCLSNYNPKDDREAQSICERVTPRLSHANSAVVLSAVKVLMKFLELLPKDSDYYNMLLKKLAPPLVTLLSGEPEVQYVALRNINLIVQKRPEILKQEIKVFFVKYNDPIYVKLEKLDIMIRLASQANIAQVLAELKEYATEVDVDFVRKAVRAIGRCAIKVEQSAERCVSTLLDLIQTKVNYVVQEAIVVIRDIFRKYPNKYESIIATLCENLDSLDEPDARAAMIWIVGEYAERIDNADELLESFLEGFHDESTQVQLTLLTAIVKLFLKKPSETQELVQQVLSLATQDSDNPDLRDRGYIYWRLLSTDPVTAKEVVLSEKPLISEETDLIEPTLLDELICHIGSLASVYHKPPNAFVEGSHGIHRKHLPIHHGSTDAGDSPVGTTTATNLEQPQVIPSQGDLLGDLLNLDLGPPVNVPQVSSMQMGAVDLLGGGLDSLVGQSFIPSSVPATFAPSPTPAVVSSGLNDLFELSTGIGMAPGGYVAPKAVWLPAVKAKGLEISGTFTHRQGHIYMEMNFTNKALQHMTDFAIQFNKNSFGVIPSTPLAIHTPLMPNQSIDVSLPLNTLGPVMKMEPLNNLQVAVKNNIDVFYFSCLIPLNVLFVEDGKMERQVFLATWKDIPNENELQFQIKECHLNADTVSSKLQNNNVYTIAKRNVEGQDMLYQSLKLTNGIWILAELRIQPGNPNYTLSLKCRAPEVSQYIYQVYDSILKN
Botulinum neurotoxin type A (Clostridium botulinum), sequence (P0DPI0 whole entry, looked up): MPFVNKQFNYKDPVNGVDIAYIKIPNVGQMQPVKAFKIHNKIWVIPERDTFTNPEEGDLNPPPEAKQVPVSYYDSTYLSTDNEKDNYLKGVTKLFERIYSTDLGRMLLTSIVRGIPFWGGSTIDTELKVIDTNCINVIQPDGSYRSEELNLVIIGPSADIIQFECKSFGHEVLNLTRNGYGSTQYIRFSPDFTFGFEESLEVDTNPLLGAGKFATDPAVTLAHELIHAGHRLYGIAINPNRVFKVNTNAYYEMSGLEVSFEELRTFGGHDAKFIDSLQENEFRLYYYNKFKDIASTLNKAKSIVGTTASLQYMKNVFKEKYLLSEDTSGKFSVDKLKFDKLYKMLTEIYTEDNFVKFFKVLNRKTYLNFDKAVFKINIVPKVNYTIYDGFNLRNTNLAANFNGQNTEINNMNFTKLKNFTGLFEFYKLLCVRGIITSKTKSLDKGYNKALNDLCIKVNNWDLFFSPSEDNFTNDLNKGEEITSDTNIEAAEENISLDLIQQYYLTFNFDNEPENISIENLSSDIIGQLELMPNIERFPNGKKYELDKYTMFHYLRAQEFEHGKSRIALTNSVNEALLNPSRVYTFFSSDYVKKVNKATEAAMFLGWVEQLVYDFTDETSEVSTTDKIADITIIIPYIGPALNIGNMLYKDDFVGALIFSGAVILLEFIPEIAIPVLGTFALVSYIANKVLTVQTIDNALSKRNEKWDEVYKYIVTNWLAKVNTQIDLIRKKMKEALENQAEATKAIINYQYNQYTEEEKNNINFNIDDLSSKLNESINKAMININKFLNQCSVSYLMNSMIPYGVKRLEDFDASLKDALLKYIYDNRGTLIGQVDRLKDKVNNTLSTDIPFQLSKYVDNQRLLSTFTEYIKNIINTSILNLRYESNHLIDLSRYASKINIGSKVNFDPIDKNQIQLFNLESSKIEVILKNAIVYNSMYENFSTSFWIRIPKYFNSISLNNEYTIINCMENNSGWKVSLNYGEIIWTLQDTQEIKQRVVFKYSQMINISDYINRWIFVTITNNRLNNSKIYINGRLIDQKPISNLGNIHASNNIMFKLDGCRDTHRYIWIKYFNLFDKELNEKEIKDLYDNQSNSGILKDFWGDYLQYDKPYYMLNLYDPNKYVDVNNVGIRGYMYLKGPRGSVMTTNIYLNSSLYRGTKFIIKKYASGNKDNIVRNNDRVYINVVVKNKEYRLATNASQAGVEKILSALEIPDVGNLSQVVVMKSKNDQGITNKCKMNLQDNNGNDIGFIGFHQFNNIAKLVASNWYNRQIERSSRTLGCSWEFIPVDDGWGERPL

OC(c1ccccc1)(c1ccccc1)C1CCNCC1
73.3%: double positive events [6]
inactive: percent of DMSO control GFP [1] 99.4% | GFP response vs DMSO [2] 110% | percent response of DMSO control [3] 104% | GFP response vs DMSO [4] 85.3% | GFP response, % of DMSO [5] 103% | vesicle binding response [6] 322% | inhibition [7] -5.18% | superoxide response (% of plate) [8] 94.6% | aptamer binding inhibition [9] 12% | response [10] 6.3% | inhibition [11] 2.73% | response [12] 10.3% | binding (% of control) [13] 106% | inhibition [14] 4.1% | inhibition [15] 1.1% | inhibition [16] 4.1% | efflux inhibition (fraction of control) [17] 0.05 | inhibition [18] 12% | differentiation response [19] 2.46%

COP(=S)(OC)SCN1C(=O)c2ccccc2C1=O
63.5%: double positive events [6]
inactive: percent of DMSO control GFP [1] 90.6% | GFP response vs DMSO [2] 92.7% | percent response of DMSO control [3] 97% | GFP response vs DMSO [4] 144% | GFP response, % of DMSO [5] 107% | vesicle binding response [6] 194% | inhibition [7] 0.59% | superoxide response (% of plate) [8] 97.7% | aptamer binding inhibition [9] -4% | response [10] -10.4% | inhibition [11] -11.6% | response [12] 6.49% | binding (% of control) [13] 96.4% | inhibition [14] -1.7% | inhibition [15] -0.5% | inhibition [16] -2.9% | efflux inhibition (fraction of control) [17] -0.09 | inhibition [18] -1% | differentiation response [19] 3.88%

Clc1ccc(C2NCCc3[nH]cnc32)cc1 (stereo not given)
60.8%: double positive events [6]
inactive: percent of DMSO control GFP [1] 104% | GFP response vs DMSO [2] 98.3% | percent response of DMSO control [3] 101% | GFP response vs DMSO [4] 92% | GFP response, % of DMSO [5] 104% | vesicle binding response [6] 244% | inhibition [7] -1.49% | superoxide response (% of plate) [8] 94.4% | aptamer binding inhibition [9] -1% | response [10] -11.3% | inhibition [11] -2.42% | response [12] 0.96% | binding (% of control) [13] 100% | inhibition [14] 1.1% | inhibition [15] 0.7% | inhibition [16] -5.5% | efflux inhibition (fraction of control) [17] -0.1 | inhibition [18] 1% | differentiation response [19] -5.62%

c1ccc2c(c1)[nH]c1cnccc12
62.8%: double positive events [6]
inactive: percent of DMSO control GFP [1] 102% | GFP response vs DMSO [2] 97.2% | percent response of DMSO control [3] 104% | GFP response vs DMSO [4] 88.1% | GFP response, % of DMSO [5] 95.9% | vesicle binding response [6] 961% | inhibition [7] -18.1% | superoxide response (% of plate) [8] 99.7% | aptamer binding inhibition [9] 0% | response [10] -10.7% | inhibition [11] -7.59% | response [12] -0.12% | binding (% of control) [13] 96.1% | inhibition [14] 5.3% | inhibition [15] 2.5% | inhibition [16] -4.7% | efflux inhibition (fraction of control) [17] 0.14 | inhibition [18] 0% | differentiation response [19] 2.2%

O=c1cccc2n1C[C@H]1C[C@@H]2CN2CCCC[C@@H]12
61.7%: double positive events [6]
inactive: percent of DMSO control GFP [1] 97.6% | GFP response vs DMSO [2] 111% | percent response of DMSO control [3] 94.8% | GFP response vs DMSO [4] 118% | GFP response, % of DMSO [5] 98.1% | vesicle binding response [6] 124% | inhibition [7] -9.98% | superoxide response (% of plate) [8] 100% | aptamer binding inhibition [9] -2% | response [10] 2.05% | inhibition [11] -2.4% | response [12] -3.47% | binding (% of control) [13] 101% | inhibition [14] -0.6% | inhibition [15] -0.2% | inhibition [16] -7.3% | efflux inhibition (fraction of control) [17] -0.03 | inhibition [18] 4% | differentiation response [19] -24.8%

O=S(=O)(c1ccc(F)cc1)N1CCCCC1c1cccnc1 (stereo not given)
62%: double positive events [6]
inactive: percent of DMSO control GFP [1] 99% | GFP response vs DMSO [2] 102% | percent response of DMSO control [3] 98.3% | GFP response vs DMSO [4] 112% | GFP response, % of DMSO [5] 113% | vesicle binding response [6] 202% | inhibition [7] -2.82% | superoxide response (% of plate) [8] 99.7% | aptamer binding inhibition [9] -2% | response [10] -9.47% | inhibition [11] -4.49% | response [12] 2.55% | binding (% of control) [13] 105% | inhibition [14] 0.1% | inhibition [15] 0.8% | inhibition [16] 3.2% | efflux inhibition (fraction of control) [17] 0.08 | inhibition [18] 3% | differentiation response [19] -11.9%

COc1ccc(NC2=NCC(C)S2)cc1 (stereo not given)
inactive: percent of DMSO control GFP [1] 103% | GFP response vs DMSO [2] 101% | percent response of DMSO control [3] 109% | GFP response vs DMSO [4] 89.3% | GFP response, % of DMSO [5] 96% | vesicle binding response [6] 150% | inhibition [7] 11% | superoxide response (% of plate) [8] 101% | aptamer binding inhibition [9] 2% | response [10] 5.38% | inhibition [11] 5.98% | response [12] 4.39% | binding (% of control) [13] 100% | inhibition [14] -2.8% | inhibition [15] 0.2% | inhibition [16] -2.7% | efflux inhibition (fraction of control) [17] 0.195 | inhibition [18] 0% | differentiation response [19] -3.11%
69.5%: double positive events [6]

COP(=O)(OC)C(O)C(Cl)(Cl)Cl (stereo not given)
62.8%: double positive events [6]
inactive: percent of DMSO control GFP [1] 103% | GFP response vs DMSO [2] 98.3% | percent response of DMSO control [3] 102% | GFP response vs DMSO [4] 99.9% | GFP response, % of DMSO [5] 102% | vesicle binding response [6] 230% | inhibition [7] 9.92% | superoxide response (% of plate) [8] 94.8% | aptamer binding inhibition [9] 3% | response [10] -7.88% | inhibition [11] -9.07% | response [12] 0.81% | binding (% of control) [13] 97.9% | inhibition [14] -1% | inhibition [15] -0.6% | inhibition [16] -2.9% | efflux inhibition (fraction of control) [17] -0.17 | inhibition [18] -2% | differentiation response [19] 12.9%
